# Assay results from PubChem BioAssay (NCI).
# Compounds without any hit were thinned out: in the full panel of roughly 79,000, 15% have a hit. A number with no mark means an inactive call. Activity calls are given as the source filed them. No stated cut-off is given here; in the data, active means growth inhibition above about 70%; inactive means the rest.
# How the values were obtained:
# [1] = NCI Yeast Anticancer Drug Screen. Data for the rad52 strain (AID 147);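 further: 0% = growth of vehicle-treated control cultures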; conditions: S. cerevisiae rad52 mutant growth inhibition, stronger effect = higher value
# In short: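 DNA repair-defective yeast; compound exposure; growth scored against vehicle controls.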
# [2] = NCI Yeast Anticancer Drug Screen. Data for the wt1 strain (AID 149);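 further: 0% = growth of vehicle-treated wt1 cultures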; conditions: S. cerevisiae wt1 strain (SPY 50644) growth inhibition, stronger effect = higher value
# In short: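 Each compound is tested on wt1 yeast and the loss of growth versus vehicle gives the inhibition value.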
# [3] = NCI Yeast Anticancer Drug Screen. Data for the rad50EPP+ strain (AID 151);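 further: 0% = growth of vehicle-treated control cultures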; conditions: S. cerevisiae rad50 mutant strain, stronger effect = higher value
# In short: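 rad50EPP+ yeast treated with test compounds. Readout: growth vs vehicle control.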
# [4] = NCI Yeast Anticancer Drug Screen. Data for the mgt1 strain (AID 153); conditions: S. cerevisiae mgt1 mutant growth inhibition, stronger effect = higher value
# In short: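 Growth inhibition relative to vehicle controls was scored for the mgt1 yeast strain after compound exposure.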
# [5] = NCI Yeast Anticancer Drug Screen. Data for the rad50 strain (AID 155);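 further: 0% = growth of vehicle-only cultures of the same strain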; conditions: S. cerevisiae rad50 strain growth inhibition, stronger effect = higher value
# In short: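 Vehicle-treated cultures provide the reference for the growth inhibition reported for compound-exposed, repair-deficient yeast.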
# [6] = NCI Yeast Anticancer Drug Screen. Data for the mec2-1 strain (AID 157); conditions: S. cerevisiae mec2-1 strain, stronger effect = higher value
# In short: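 Growth inhibition is read against vehicle-treated controls after compound exposure of the mec2-1 yeast strain, which is defective in DNA damage repair or cell cycle control.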
# [7] = NCI Yeast Anticancer Drug Screen. Data for the sgs1 mgt1 strain (AID 161);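 further: 0% = growth of cultures given vehicle only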; conditions: S. cerevisiae sgs1 mgt1 strain, stronger effect = higher value
# In short: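 Yeast cells carrying a defined DNA-repair defect were exposed to test compounds. Growth inhibition was measured relative to vehicle-treated controls.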
# [8] = NCI Yeast Anticancer Drug Screen. Data for the CLN2oe strain (AID 163);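 further: 0% = growth of vehicle-only control cultures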; conditions: S. cerevisiae CLN2oe strain, stronger effect = higher value
# In short: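 Compound-treated yeast; growth vs vehicle ctrl = % inhibition. Genetically altered strain (cell-cycle control).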
# [9] = NCI Yeast Anticancer Drug Screen. Data for the cln2 rad14 strain (AID 165);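 further: 0% = growth equal to vehicle treated cultures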; conditions: S. cerevisiae cln2 rad14 strain, stronger effect = higher value
# In short: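 Growth inhibition, relative to vehicle-treated controls, is the read-out. The test organism is a yeast strain with defined genetic alterations, cln2 rad14.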
# [10] = NCI Yeast Anticancer Drug Screen. Data for the bub3 strain (AID 167); conditions: S. cerevisiae bub3 mutant strain, stronger effect = higher value
# In short: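 Mutant yeast screening strain plus compound; vehicle-treated cultures serve as the 0% inhibition reference.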
# [11] = NCI Yeast Anticancer Drug Screen. Data for the wt2 strain (AID 169); conditions: S. cerevisiae wt2 strain growth inhibition, stronger effect = higher value
# In short: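 Compound exposure of yeast; growth compared with vehicle controls; inhibition reported.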
# [12] = NCI Yeast Anticancer Drug Screen. Data for the mlh1 strain (AID 171);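 further: 0% = growth of vehicle-treated control cultures of the same strain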; conditions: S. cerevisiae mlh1 strain growth inhibition, stronger effect = higher value
# In short: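 Compounds are applied to a genetically altered yeast strain, and its growth is compared with that of vehicle-treated cultures to give percent inhibition.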
# [13] = NCI Yeast Anticancer Drug Screen. Data for the sgs1 strain (AID 173);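 further: 0% = growth of vehicle-only control cultures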; conditions: S. cerevisiae sgs1 mutant, stronger effect = higher value
# In short: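 Compounds applied to genetically altered yeast; growth compared with vehicle-treated cultures to give % inhibition.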
# [14] = NCI Yeast Anticancer Drug Screen. Data for the mlh1 rad18 strain (AID 175); conditions: S. cerevisiae mlh1 rad18 strain growth inhibition, stronger effect = higher value
# In short: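 Cells of a genetically altered yeast strain, deficient in DNA damage repair, were treated with compound. Their growth was then compared with that of vehicle-treated cultures to give inhibition.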
# [15] = NCI Yeast Anticancer Drug Screen. Data for the rad18 strain (AID 177); conditions: S. cerevisiae rad18 mutant growth inhibition, stronger effect = higher value
# In short: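 Compounds are applied to a repair-deficient yeast strain, and growth is compared with that of vehicle-treated cultures to give percent inhibition.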
# [16] = at 5.0 µM (retest, dose inferred, filed as 0.5)
# [17] = at 50.0 µM (retest, dose inferred, filed as 5.0)
smiles,measurement,setting,value
CNC(=O)OCc1c(COC(=O)NC)c(-c2ccc(Cl)c(Cl)c2)n2c1CCC2,growth inhibition,[1]; at 1.2 µM,-21%
same,growth inhibition,[1]; at 3.7 µM,-27%
same,growth inhibition,[1]; at 11.0 µM,-14%
same,growth inhibition,[1]; at 33.0 µM,77% (active)
same,growth inhibition,[1]; at 100.0 µM,97% (active)
same,growth inhibition,[2]; at 1.2 µM,-53%
same,growth inhibition,[2]; at 3.7 µM,-56%
same,growth inhibition,[2]; at 11.0 µM,-48%
same,growth inhibition,[2]; at 33.0 µM,71% (active)
same,growth inhibition,[2]; at 100.0 µM,98% (active)
same,growth inhibition,[3]; at 1.2 µM,-19%
same,growth inhibition,[3]; at 3.7 µM,-21%
same,growth inhibition,[3]; at 11.0 µM,-31%
same,growth inhibition,[3]; at 33.0 µM,-28%
same,growth inhibition,[3]; at 100.0 µM,4%
same,growth inhibition,[4]; at 1.2 µM,-66%
same,growth inhibition,[4]; at 3.7 µM,-73%
same,growth inhibition,[4]; at 11.0 µM,-69%
same,growth inhibition,[4]; at 33.0 µM,95% (active)
same,growth inhibition,[4]; at 100.0 µM,98% (active)
same,growth inhibition,[5]; at 1.2 µM,-51%
same,growth inhibition,[5]; at 3.7 µM,-51%
same,growth inhibition,[5]; [16],17%
same,growth inhibition,[5]; at 11.0 µM,-37%
same,growth inhibition,[5]; at 33.0 µM,87% (active)
same,growth inhibition,[5]; [17],98% (active)
same,growth inhibition,[5]; at 50.0 µM,84.9% (active)
same,growth inhibition,[5]; at 100.0 µM,97% (active)
same,growth inhibition,[6]; at 1.2 µM,-74%
same,growth inhibition,[6]; at 3.7 µM,-47%
same,growth inhibition,[6]; [16],-5%
same,growth inhibition,[6]; at 11.0 µM,-32%
same,growth inhibition,[6]; at 33.0 µM,85% (active)
same,growth inhibition,[6]; [17],98% (active)
same,growth inhibition,[6]; at 50.0 µM,87.5% (active)
same,growth inhibition,[6]; at 100.0 µM,98% (active)
same,growth inhibition,[7]; [16],32%
same,growth inhibition,[7]; [17],99% (active)
same,growth inhibition,[7]; at 50.0 µM,78.5% (active)
same,growth inhibition,[8]; at 1.2 µM,-4%
same,growth inhibition,[8]; at 3.7 µM,-13%
same,growth inhibition,[8]; at 11.0 µM,-13%
same,growth inhibition,[8]; at 33.0 µM,65%
same,growth inhibition,[8]; at 100.0 µM,98% (active)
same,growth inhibition,[9]; [16],38%
same,growth inhibition,[9]; [17],99% (active)
same,growth inhibition,[9]; at 50.0 µM,86.9% (active)
same,growth inhibition,[10]; at 1.2 µM,-58%
same,growth inhibition,[10]; at 3.7 µM,-61%
same,growth inhibition,[10]; [16],52%
same,growth inhibition,[10]; at 11.0 µM,-35%
same,growth inhibition,[10]; at 33.0 µM,93% (active)
same,growth inhibition,[10]; [17],99% (active)
same,growth inhibition,[10]; at 50.0 µM,55.6%
same,growth inhibition,[10]; at 100.0 µM,97% (active)
same,growth inhibition,[11]; at 1.2 µM,-14%
same,growth inhibition,[11]; at 3.7 µM,-14%
same,growth inhibition,[11]; at 11.0 µM,-14%
same,growth inhibition,[11]; at 33.0 µM,62%
same,growth inhibition,[11]; at 100.0 µM,97% (active)
same,growth inhibition,[12]; at 1.2 µM,-94%
same,growth inhibition,[12]; at 3.7 µM,-90%
same,growth inhibition,[12]; at 11.0 µM,-81%
same,growth inhibition,[12]; at 33.0 µM,98% (active)
same,growth inhibition,[12]; at 100.0 µM,97% (active)
same,growth inhibition,[13]; at 1.2 µM,-11%
same,growth inhibition,[13]; at 3.7 µM,-20%
same,growth inhibition,[13]; at 11.0 µM,-29%
same,growth inhibition,[13]; at 33.0 µM,88% (active)
same,growth inhibition,[13]; at 100.0 µM,97% (active)
same,growth inhibition,[14]; [16],5%
same,growth inhibition,[14]; [17],97% (active)
same,growth inhibition,[14]; at 50.0 µM,91.2% (active)
same,growth inhibition,[15]; at 1.2 µM,-39%
same,growth inhibition,[15]; at 3.7 µM,-46%
same,growth inhibition,[15]; at 11.0 µM,-32%
same,growth inhibition,[15]; at 33.0 µM,94% (active)
same,growth inhibition,[15]; at 100.0 µM,97% (active)
